CHRM1 agonist – agonists of human M1 muscarinic receptor; P11229; CHO-K1 hM1, Fluo-8 calcium fluorescence, agonist mode; 0% DMSO, 100% acetylcholine EC100; activation, % at 3 µM; actives 0.33% (n = 360,000); AID 588814;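 active = activation above the run's mean compound activation plus 3 SD, cut at about 16% in these data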;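 note: peak over basal fluorescence ratio within a 140 s kinetic read after compound addition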
Target sequence (P11229 whole entry, looked up): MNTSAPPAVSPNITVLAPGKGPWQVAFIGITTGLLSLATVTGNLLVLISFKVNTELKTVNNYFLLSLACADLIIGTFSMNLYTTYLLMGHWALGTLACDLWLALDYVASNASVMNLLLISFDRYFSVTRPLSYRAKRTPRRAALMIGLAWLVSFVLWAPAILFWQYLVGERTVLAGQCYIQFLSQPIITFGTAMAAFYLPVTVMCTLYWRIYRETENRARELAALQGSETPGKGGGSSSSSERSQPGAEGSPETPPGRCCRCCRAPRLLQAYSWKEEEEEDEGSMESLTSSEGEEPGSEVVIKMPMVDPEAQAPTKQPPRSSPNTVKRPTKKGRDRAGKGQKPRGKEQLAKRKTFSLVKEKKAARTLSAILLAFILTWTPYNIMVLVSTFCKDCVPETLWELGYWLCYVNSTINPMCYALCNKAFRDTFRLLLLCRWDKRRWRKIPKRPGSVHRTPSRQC
M1 antag – blocks human M1 muscarinic receptor. P11229. CHO-K1 hM1, Fluo-8 calcium fluorescence, ACh EC80 antagonist. inhibition, % at 3 µM. actives 1.3% (n = 360,000);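 active = percent inhibition above its own plate's cutoff, namely the mean of that plate's compound wells plus 3 SD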;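 note: peak over basal fluorescence ratio during 140 s after agonist addition; 0% = ACh EC80 plus DMSO and 100% = DMSO alone without agonist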
M1 PAM – human CHRM1 positive allosteric modulation; CHO-K1 hM1, Fluo-8 calcium fluorescence, ACh EC20; 0% = ACh EC20, 100% = maximal ACh; activation, % at 3 µM; P11229; actives 0.088% (n = 360,000); in the data active = activation above about 19%, passing the limit was not always enough
CHO-K1 Ca PAM – nonselective activator or artifact in parental CHO-K1 calcium assay; ATP EC20, Fluo-8 calcium fluorescence; 0% at ATP EC20, 100% at ATP max; actives 0.02% (n = 360,000); activation, % at 3 µM;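 active = activation above the run cutoff, the mean activation of all test compounds plus 3 SD, cut at about 40% in these data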;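 note: peak over basal fluorescence ratio in a 140 s read after ATP addition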
CHO-K1 Ca antag – counter-screen for M1 antagonists: effect in parental CHO-K1 cells. ATP-induced calcium, Fluo-8 fluorescence. actives 0.6% (n = 360,000). inhibition, % at 3 µM;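 active = inhibition above a per-plate cutoff, the plate's mean sample inhibition plus 3 SD, cut at about 24% in these data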;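 note: 0% = DMSO plus EC80 ATP and 100% = DMSO alone without ATP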
M1 ag parental – M1 agonist counterscreen hit in parental CHO-K1 cells | activation, % at 3 µM | Fluo-8 calcium fluorescence; scaled to maximal ATP response, vehicle zero | actives 0.48% (n = 360,000); in the data active = activation above about 15%;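 note: untransfected CHO-K1 host cells lacking M1 receptor as counterscreen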
* = called active by the depositor; . = no result shown. Compounds with a hit are over-represented: about 2.3% of the library has one in this group of screens.

SMILES	CHRM1 agonist	M1 antag	M1 PAM	CHO-K1 Ca PAM	CHO-K1 Ca antag	M1 ag parental
Cc1cc(NC(=O)C(C)SCC(=O)OCc2c(Cl)cccc2Cl)no1 (centres undefined)	1	4	-3	-13	14	4
O=C(N1CCOCC1)C1(c2ccc(Cl)cc2)CCCC1	-4	-5	9	16	-13	1
Cc1ccc(N2C(=O)CSC2c2c(F)cccc2Cl)cc1 (centres undefined)	-8	99*	-26	-1	6	0
Cc1sc2ncnc(NCc3ccccc3)c2c1C	-1	22	-2	7	12	7
CC(C)(CNC(=O)c1cccc(S(=O)(=O)N2CCCCC2)c1)N1CCOCC1	-6	-18	19	11	7	0
CCCCc1ccc(NC(=O)C(=O)NCCN2CCN(C(=O)c3ccc([N+](=O)[O-])cc3)CC2)cc1	-2	5	-1	4	4	8
CC(=O)Nc1ccc(N2CC(C)(C)C2=O)cc1	-2	3	3	2	-13	0
CC(=O)c1ccc(NC(=O)CSc2nnc(NC(=O)C3CC3)s2)cc1	-1	-12	6	12	-1	1
COC(=O)[C@@H](Cc1c[nH]c2ccccc12)NC(=O)c1ccc2c(c1)OCO2	2	2	1	-5	16	23*
O=c1[nH]c(/C=C\c2cccc(Cl)c2)nc(O)c1[N+](=O)[O-]	-2	-5	0	-10	9	-1
CCOc1ccc(NC(=O)CN(C)C(=O)c2cc(-c3ccc(OC)cc3)nc3ccccc23)cc1OCC	-2	30*	-8	-15	14	5
CCCCn1c(N)c(N(CC(C)C)C(=O)c2cccc(-n3cnnn3)c2)c(=O)[nH]c1=O	-3	6	-1	-6	-3	0
COc1ccccc1NC(=O)C(C)OC(=O)Cc1ccsc1 (centres undefined)	-4	-18	12	2	1	1
CN(C)Cc1ccccc1Sc1ccc(O)cc1O	18*	-12	3	-3	-2	0
CNc1ncc(Cc2ccccc2)s1	-6	-7	7	-14	24*	0
COc1ccc(C)cc1NC(=O)CSc1nnc2ccc(-c3ccncc3)nn12	-7	28*	-16	8	-7	1
Cc1cc([N+](=O)[O-])cc2c1NC(=O)C2(O)N1CCCCCC1 (centres undefined)	-7	-2	0	25	3	15*
COc1ccc(C(=O)C2CCCN(C/C=C/c3ccccc3OC)C2)c(OC)c1 (centres undefined)	-10	51*	-28	-11	12	0
CN(C)CCNc1nc2sc3c(c2c(=O)n1Cc1ccccc1)CCCCC3	-11	73*	-30	4	12	13
O=C(Nc1cccc(OC(F)(F)F)c1)c1ccc(-c2cccnc2)c2ccoc12	-4	-1	-2	11	-14	2
CCCCC(=O)NC1(C(F)(F)F)NC(=O)N(C)C1=O (centres undefined)	-3	-8	7	20	-14	1
Cc1ccc(C(=O)NNC(=O)c2ccco2)cc1	-3	-4	3	2	-2	1
CCOc1ccc(CCNC(=O)Cn2nc(C)c3c(C)n(-c4ccccc4)nc3c2=O)cc1OCC	-6	-18	8	19	-9	-1
O=C(/C=C1\NC2(CCCC2)Cc2ccccc21)C(=O)N/N=C/c1ccc(O)c(O)c1	17*	-11	19	8	0	1
Cc1ccc2c(c1)N(C(=O)CCC(=O)NCCCN1CCN(C)CC1)CC(C)O2 (centres undefined)	-8	1	2	6	-4	0
SMILES	CHRM1 agonist	M1 antag	M1 PAM	CHO-K1 Ca PAM	CHO-K1 Ca antag	M1 ag parental
c1ccc(Oc2cc(-c3ccccc3)nc(-c3ccccc3)n2)cc1	-2	9	26*	-7	3	0
CCc1ccccc1NC(=O)C1CCCN(S(=O)(=O)c2ccc3c(c2)CC(C)N3C(C)=O)C1 (centres undefined)	-3	-5	1	-1	4	1
O=c1oc2cc(O)ccc2cc1S(=O)(=O)c1ccccc1	-4	-10	8	19	-20	2
OCc1ccc2c(c1)c(-c1ccc3c(c1)OCCO3)c(-c1ccccc1)n2-c1ccccc1	-3	18	-3	12	-4	2
CC1(C)Oc2ccc3ccc(=O)oc3c2/C(=C/Nc2ccc(O)cc2)C1=O	-11	9	-9	13	-2	3
CN1CCN(c2nc3c(c(=O)[nH]c(=O)n3C)n2CCSc2nc3ccccc3s2)CC1	18*	-4	-7	-9	27*	0
CCN1CCc2nc3ccccc3c(C(=O)Nc3ccc(NC(C)=O)cc3)c2C1	-1	-15	17	22	-9	3
CCC(=O)N1CCN(c2ccc(NC(=O)COc3ccccc3[N+](=O)[O-])cc2)CC1	2	31*	-13	3	3	8
Cc1ccc(S(=O)(=O)N(C)C[C@@H]2OCCCC[C@H](C)Oc3ccc(NC(=O)Nc4ccc(F)cc4)cc3C(=O)N([C@H](C)CO)C[C@H]2C)cc1	-4	0	-5	-8	26*	-1
C[C@@H]1CN([C@H](C)CO)C(=O)c2cc(C#CC3CCCCC3)cnc2O[C@H]1CN(C)Cc1cccnc1	-11	34*	-28	0	12	0
CCc1nnc(NC(=O)c2ccc3nc(CC)c(CC)nc3c2)s1	-3	8	1	9	-7	1
O=C(CNc1cccc(S(=O)(=O)N2CCCC2)c1)Nc1cccc(Br)c1	3	8	-5	-16	5	19*
Cc1ccccc1S(=O)(=O)Cc1ccc(C(=O)N2CCN(c3cccc(C)c3C)CC2)o1	3	25	-6	4	26*	7
C=CCN1C(=O)c2cccc3c(N4CCCCC4)ccc(c23)C1=O	7	6	-5	2	11	11
CN1CCN(S(=O)(=O)c2ccc(NC(=O)c3cccc(S(=O)(=O)N4CCCC4)c3)cc2)CC1	-5	98*	-23	-6	2	0
CN(c1ccccc1)S(=O)(=O)c1cccc(NC(=O)c2ccncc2)c1	3	23	-11	-1	4	15*
O=C(CCCN1C(=O)NC2(CCCC2)C1=O)Nc1ccc(F)cc1	-1	10	8	1	4	0
CCOCCC(=O)Nc1cc(Cl)ccc1OC	-5	-5	5	3	-2	0
O=C(N=C1SC2CS(=O)(=O)CC2N1c1cccc(Cl)c1Cl)C1CC1 (centres undefined)	-1	-10	6	22	-16	1
COc1ccc(NC(=O)c2ccc(Cl)c(S(=O)(=O)N3CCc4ccccc4C3)c2)cn1	3	18*	-10	21	2	9
CC(C)(C)c1cc(CCC(=O)NNC(=S)NC(=O)c2ccccc2)cc(C(C)(C)C)c1O	81*	49*	-29	-6	30*	56*
Cc1ccc(S(=O)(=O)N2C[C@H]3C(=O)C[C@@H](c4ccc(Cl)cc4)N(S(=O)(=O)c4ccccc4C)[C@H]3C[C@H]2c2ccccc2)cc1	1	-6	5	20	-18	1

Screening results deposited in PubChem BioAssay by The Scripps Research Institute Molecular Screening Center.
